From ChEMBL document CHEMBL3988442, “University of Dundee, Small-Polar-MMV Screening Library” (2021)
For some assays here: Potency and affinity values are given separately.

Key:
Design in all cases: scale not given: direction of the effect not stated beside the values
[1] = target: Protein translocase subunit SecA (Escherichia coli (strain K12)) (UniProt P10408); assay: Assay to Identify E. coli SecA ATPase Inhibitors; type: functional; details: 30 µM
[2] = target: T1, Ubiquitin-activating enzyme e1, putative (Leishmania donovani (strain BPK282A1)) (UniProt E9BSI1); assay: Leishmania donovani Ubiquitin Activating Enzyme (LdE1); type: functional; details: 30 µM
T1 sequence (whole entry): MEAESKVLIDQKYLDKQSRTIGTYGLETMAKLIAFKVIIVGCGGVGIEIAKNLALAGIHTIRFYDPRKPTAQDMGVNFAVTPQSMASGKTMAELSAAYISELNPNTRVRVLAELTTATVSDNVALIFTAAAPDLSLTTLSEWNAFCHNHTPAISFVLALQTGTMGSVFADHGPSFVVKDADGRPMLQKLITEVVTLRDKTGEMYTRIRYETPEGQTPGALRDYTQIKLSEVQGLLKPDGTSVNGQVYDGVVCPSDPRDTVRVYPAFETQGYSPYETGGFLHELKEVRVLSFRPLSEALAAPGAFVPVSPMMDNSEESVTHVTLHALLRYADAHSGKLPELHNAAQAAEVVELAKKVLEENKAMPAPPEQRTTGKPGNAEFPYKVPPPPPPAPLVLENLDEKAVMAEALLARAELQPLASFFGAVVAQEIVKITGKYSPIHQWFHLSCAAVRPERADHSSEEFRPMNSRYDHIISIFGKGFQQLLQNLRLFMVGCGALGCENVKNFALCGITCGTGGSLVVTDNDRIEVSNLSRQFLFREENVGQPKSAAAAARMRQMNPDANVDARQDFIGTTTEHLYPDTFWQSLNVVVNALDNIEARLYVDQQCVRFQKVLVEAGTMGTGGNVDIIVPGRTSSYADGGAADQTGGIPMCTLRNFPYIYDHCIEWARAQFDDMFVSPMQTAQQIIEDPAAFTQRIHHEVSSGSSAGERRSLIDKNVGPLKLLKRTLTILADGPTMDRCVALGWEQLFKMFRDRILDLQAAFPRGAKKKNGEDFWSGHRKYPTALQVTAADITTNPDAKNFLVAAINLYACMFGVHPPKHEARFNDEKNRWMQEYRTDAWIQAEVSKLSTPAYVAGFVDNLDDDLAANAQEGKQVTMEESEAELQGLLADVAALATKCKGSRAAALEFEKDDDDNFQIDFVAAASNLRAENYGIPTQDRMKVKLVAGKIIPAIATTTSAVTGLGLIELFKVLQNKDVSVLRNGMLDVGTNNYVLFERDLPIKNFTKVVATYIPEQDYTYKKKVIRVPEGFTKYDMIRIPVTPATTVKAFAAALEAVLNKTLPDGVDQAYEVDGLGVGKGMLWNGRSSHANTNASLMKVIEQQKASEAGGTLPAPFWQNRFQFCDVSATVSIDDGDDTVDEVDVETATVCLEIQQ

[3] = target: AMP-activated protein kinase, AMPK (Homo sapiens) (UniProt P54646+O43741+P54619+Q9UGJ0+Q9Y478+Q13131+Q9UGI9); assay: AMP-dependent Kinase enzyme assay. An in vitro enzyme assay that detects ADP turnover that is directly proportional to AMPK activity. This uses naive AMPK that is activated during the assay with MK-8722; type: functional; details: 30 µM
[4] = target: Sialic acid-binding Ig-like lectin 9 (Homo sapiens) (UniProt Q9Y336); assay: Hs-Siglec9 ALPHAscreen SOP 20170721; details: 10 µM
Trypanosoma cruzi = assay: Trypanosoma cruzi phosphomannomutase and mannose-1-phosphate guanylyltransferase assay; type: functional; details: 10 µM
[5] = target: T2, Arginase-2, mitochondrial (Homo sapiens) (UniProt P78540); assay: in vitro enzyme assay to detect the production of urea directly proportional to the activity of Arginase II; type: functional; details: 33.3 µM; also: in the data most compounds retested in dose-response had high values
T2 sequence (whole entry): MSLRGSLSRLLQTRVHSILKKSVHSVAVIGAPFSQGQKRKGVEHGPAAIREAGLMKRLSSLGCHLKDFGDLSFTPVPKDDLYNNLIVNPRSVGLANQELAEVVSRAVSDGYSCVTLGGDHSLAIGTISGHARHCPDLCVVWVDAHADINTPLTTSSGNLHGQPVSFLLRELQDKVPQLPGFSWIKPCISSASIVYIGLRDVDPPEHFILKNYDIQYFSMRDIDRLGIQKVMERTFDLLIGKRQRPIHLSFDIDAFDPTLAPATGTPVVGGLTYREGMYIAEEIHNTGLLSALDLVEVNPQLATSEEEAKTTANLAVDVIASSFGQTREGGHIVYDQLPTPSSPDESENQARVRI

[6] = target: T3, Proteasome subunit beta (Trypanosoma cruzi) (UniProt O96673); assay: Trypanosoma cruzi proteasome chymotrypsin-like activity (TcProtChymo) assay.; also: in the data most compounds retested in dose-response had high values; type: functional; details: 9.37 µM
T3 sequence (whole entry): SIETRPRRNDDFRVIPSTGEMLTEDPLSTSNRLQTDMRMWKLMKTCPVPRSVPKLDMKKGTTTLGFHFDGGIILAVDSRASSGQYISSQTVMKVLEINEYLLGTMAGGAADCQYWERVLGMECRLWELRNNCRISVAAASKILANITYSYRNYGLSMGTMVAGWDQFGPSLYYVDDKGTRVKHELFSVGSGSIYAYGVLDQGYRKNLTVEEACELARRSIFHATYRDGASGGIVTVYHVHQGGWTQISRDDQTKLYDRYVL

Homo sapiens = species: Homo sapiens; assay: To identify inhibition of the IFN signalling (Jak-Stat) pathway via expression of an eGFP reporter gene under the control of an IFN-stimulated response element (ISRE) containing MxA promoter.; type: functional; details: 30 µM
[7] = target: T4, Tyrosyl-tRNA synthetase, putative (Trypanosoma cruzi (strain CL Brener)) (UniProt Q4DSP6); assay: Trypanosoma cruzi tyrosyl tRNA synthetase (TcYRS) _High Tyrosine SOP; type: functional; details: 30 µM; also: in the data most compounds retested in dose-response had high values
T4 sequence (whole entry): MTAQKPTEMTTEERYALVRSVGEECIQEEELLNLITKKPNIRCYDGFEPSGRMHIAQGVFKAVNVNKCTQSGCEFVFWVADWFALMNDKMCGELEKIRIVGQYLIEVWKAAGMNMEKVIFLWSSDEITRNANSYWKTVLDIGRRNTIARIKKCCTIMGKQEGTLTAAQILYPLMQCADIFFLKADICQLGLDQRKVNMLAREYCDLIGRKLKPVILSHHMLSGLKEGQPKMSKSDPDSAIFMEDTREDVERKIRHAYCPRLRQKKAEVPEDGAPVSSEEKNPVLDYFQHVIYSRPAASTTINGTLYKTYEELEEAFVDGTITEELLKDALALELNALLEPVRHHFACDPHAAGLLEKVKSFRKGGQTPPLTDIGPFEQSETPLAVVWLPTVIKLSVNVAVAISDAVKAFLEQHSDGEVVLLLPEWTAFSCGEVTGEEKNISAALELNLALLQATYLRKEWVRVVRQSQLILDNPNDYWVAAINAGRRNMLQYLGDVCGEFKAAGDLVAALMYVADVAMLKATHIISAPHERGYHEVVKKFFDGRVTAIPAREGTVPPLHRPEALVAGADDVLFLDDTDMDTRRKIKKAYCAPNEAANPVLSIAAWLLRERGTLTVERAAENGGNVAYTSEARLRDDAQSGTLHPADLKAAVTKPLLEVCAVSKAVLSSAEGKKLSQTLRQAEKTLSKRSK

[8] = target: T4, Tyrosyl-tRNA synthetase, putative (Trypanosoma cruzi (strain CL Brener)); assay: Trypanosoma cruzi tyrosyl tRNA synthetase (TcYRS) SOP; type: functional; details: 30 µM
[9] = target: Chromo domain-containing protein 1 (Saccharomyces cerevisiae (strain ATCC 204508 / S288c) (Baker's yeast)) (UniProt P32657); assay: ScCHD-1 Enzyme Inhibition Assay; type: functional; details: 30 µM; also: in the data most compounds retested in dose-response had high values
Chromo domain-containing protein 1 (Saccharomyces cerevisiae (strain ATCC 204508 / S288c) (Baker's yeast)), sequence (P32657 whole entry, the tested form may be a part): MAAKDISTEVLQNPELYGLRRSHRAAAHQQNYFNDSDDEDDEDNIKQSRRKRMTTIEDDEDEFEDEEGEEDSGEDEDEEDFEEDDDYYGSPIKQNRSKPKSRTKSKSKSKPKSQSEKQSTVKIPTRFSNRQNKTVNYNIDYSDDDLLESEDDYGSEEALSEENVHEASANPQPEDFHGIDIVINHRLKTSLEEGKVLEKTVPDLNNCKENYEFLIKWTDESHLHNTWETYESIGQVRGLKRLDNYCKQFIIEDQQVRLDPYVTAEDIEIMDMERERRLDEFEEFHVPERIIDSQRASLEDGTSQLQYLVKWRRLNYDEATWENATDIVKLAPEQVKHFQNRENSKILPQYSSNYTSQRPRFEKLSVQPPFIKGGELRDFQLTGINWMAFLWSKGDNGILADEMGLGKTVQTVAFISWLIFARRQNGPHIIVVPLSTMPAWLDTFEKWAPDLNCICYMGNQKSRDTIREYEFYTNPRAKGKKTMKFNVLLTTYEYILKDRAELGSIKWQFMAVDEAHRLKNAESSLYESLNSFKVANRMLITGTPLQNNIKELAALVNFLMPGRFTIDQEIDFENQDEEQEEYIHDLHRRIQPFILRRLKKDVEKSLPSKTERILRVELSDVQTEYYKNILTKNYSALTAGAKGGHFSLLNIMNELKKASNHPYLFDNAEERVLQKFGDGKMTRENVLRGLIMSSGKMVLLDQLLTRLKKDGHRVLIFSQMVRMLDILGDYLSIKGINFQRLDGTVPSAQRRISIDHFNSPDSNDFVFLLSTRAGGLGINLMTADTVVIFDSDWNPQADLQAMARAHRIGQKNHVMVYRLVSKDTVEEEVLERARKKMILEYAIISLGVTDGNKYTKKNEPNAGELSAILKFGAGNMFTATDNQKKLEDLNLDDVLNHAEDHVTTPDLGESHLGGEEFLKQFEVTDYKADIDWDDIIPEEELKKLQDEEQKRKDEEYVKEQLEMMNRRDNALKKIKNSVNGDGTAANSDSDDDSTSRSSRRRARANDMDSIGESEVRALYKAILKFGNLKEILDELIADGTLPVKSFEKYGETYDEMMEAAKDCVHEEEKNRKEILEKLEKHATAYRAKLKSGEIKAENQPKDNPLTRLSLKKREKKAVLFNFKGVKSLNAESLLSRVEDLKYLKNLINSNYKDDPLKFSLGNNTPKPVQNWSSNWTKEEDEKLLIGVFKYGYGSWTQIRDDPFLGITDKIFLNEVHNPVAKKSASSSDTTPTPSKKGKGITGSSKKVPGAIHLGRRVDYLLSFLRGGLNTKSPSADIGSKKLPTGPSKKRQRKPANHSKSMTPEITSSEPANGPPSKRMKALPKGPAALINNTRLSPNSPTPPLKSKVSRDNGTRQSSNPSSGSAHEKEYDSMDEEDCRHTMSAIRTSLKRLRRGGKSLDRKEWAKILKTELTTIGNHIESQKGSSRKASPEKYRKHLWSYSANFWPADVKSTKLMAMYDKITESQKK

Protein translocase subunit SecA (Escherichia coli (strain K12)), sequence (P10408 whole entry): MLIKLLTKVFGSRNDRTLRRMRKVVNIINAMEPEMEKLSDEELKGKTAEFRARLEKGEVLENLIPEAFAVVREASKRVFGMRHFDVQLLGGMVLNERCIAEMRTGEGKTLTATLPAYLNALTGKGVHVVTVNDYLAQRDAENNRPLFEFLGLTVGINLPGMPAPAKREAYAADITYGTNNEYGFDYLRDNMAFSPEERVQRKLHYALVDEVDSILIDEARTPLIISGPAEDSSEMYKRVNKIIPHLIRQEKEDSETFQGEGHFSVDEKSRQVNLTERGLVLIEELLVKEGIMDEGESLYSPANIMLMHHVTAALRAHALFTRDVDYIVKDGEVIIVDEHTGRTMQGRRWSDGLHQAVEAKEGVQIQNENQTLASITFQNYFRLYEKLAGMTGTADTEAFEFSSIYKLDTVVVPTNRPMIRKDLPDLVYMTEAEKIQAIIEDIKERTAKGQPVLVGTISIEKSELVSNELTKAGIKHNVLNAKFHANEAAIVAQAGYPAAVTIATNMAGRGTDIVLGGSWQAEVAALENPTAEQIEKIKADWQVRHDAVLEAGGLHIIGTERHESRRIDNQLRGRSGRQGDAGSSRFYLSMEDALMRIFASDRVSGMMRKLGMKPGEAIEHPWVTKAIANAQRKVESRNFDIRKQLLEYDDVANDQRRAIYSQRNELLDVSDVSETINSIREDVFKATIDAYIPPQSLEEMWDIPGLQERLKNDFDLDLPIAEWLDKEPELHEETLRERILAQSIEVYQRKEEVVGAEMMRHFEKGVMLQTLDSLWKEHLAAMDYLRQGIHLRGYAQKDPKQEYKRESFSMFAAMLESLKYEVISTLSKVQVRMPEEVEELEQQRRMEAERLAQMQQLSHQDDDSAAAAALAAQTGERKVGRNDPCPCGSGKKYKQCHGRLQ
Sialic acid-binding Ig-like lectin 9 (Homo sapiens), sequence (Q9Y336 whole entry): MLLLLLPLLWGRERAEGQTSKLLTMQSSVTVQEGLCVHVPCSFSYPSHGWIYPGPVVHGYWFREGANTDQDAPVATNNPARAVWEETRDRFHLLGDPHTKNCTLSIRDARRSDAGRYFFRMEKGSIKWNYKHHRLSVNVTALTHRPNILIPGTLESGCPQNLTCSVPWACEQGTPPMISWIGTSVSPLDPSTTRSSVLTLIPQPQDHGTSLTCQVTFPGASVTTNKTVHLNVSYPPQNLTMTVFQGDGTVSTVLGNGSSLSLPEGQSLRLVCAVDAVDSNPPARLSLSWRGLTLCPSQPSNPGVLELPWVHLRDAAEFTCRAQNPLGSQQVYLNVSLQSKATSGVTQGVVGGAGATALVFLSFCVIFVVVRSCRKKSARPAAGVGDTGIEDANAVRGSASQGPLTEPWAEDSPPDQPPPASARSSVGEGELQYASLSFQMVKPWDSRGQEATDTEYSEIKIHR

| SMILES | Percent Effect [1] [%] | Percent Effect [2] [%] | Percent Effect [3] [%] | Percent Effect [4] [%] | Percent Effect (Trypanosoma cruzi) [%] | Percent Effect [5] [%] | Percent Effect [6] [%] | Percent Effect (Homo sapiens) [%] | Percent Effect [7] [%] | Percent Effect [8] [%] | Percent Effect [9] [%] |
| --- | --- | --- | --- | --- | --- | --- | --- | --- | --- | --- | --- |
| CC(=O)NCCNC(=O)c1sc(-c2ccc(C)cc2C)nc1C | -2.37 | 10.8 | -0.818 | -4.19 | -7.89 | 3.51 | 8.26 | 10.8 | 4.95 | 11 | 7.83 |
| O=C(c1ccc2c(c1)OCO2)N1CCCSCC1CN1CCCC1 (configuration not stated) | -4.51 | 7.79 | 6.33 | 7.89 | -1.08 | 5.81 | 8.53 | -0.0393 | 8.47 | 11.5 | -7.09 |
| CCCc1n[nH]c(C2CN(CCn3cccn3)CCO2)n1 (configuration not stated) | -6.25 | -4.17 | -1.07 | -3.33 | 2.04 | 2.21 | 11.9 | -12.6 | 2.1 | 0 | -1.2 |
| COCCNC(=O)CN1CCN(c2nc(C)cs2)C(C)C1 (configuration not stated) | -6.14 | 16.2 | -5.78 | 22 | 5.11 | -1.29 | 13.3 | -1.44 | 2.97 | 15.8 | -7.53 |
| CCc1n[nH]c(C2CN(C(=O)CCc3cccs3)CCO2)n1 (configuration not stated) | -5.44 | 11.4 | -4.01 | -7.1 | 1.74 | 0.645 | 8.23 | 1.68 | 4.17 | 12.7 | -38.8 |
| CC1CN(Cc2nccn2C)CCN1c1ccc2nncn2n1 (configuration not stated) | -5.26 | 10.4 | -8.38 | 12.5 | 5.62 | 2.85 | 9.29 | 7.44 | 5.83 | 21.9 | -9.26 |
| Cc1csc(N2CCN(C(=O)CCc3nccs3)CC2)n1 | -6.78 | 8.11 | -8.38 | 7.91 | 3.11 | -17.2 | 5.59 | 11.7 | 12.3 | 28.4 | -11.1 |
| O=C(CCc1ccccc1)NCC1CCN(Cc2ccsc2)CC1 | -2.4 | 13 | 4.5 | -9.22 | -5.62 | 7.1 | 15.3 | 20.5 | 2.12 | 8.97 | -8.15 |
| CCc1ccc(C(=O)N2CCC(c3nncn3CC)CC2)cc1 | -10 | 18.4 | -9.82 | -0.88 | 7.3 | -5.92 | 7.57 | 5.31 | 3.19 | 15.6 | -9.19 |
| CNc1cc(N2CCCC2CNCc2ccc(Cl)o2)ncn1 (configuration not stated) | -6.85 | 13.5 | -2.54 | 43.1 | 8.98 | 16.2 | 18.9 | 22 | 15.8 | 23.2 | 89.7 |
| Cc1cnc(Nc2nccnc2C2CCN(C)CC2)s1 | 3.01 | 13.3 | 9.68 | -6.36 | -4.92 | 0.699 | 5.2 | 10.5 | 7.45 | 8.97 | -6.78 |
| COCCN1C[C@@H](C)[C@@]2(COCCN(C(=O)c3cnc(C)cn3)C2)C1 | 0.144 | 10.7 | 6.23 | 3.86 | -3.28 | -21.3 | 12.7 | -11.1 | -5.21 | 12.5 | -6.61 |
| COCC1c2c(cnn2CC2CC2)CCN1Cc1ccc(OC)cc1 (configuration not stated) | 0.566 | -5.33 | -0.782 | 3.28 | -0.772 | -53.2 | 9.23 | 91.4 | -4.17 | 2.5 | -3.58 |
| Cc1nc(C)n(CC2CCCN(c3ncnc4c3CCC4)C2)n1 (configuration not stated) | -4.39 | 0 | 0.226 | -3.72 | -4.25 | -2.81 | -2.88 | 64.3 | -2.46 | -8.64 | 4.82 |
| Cc1cccc(C)c1OCCC(=O)N1CCC(c2nncn2C)CC1 | -6.09 | 23.4 | 3.3 | 8.75 | 6.74 | -2.49 | 6.76 | 4.85 | 6.8 | 21.9 | -8.79 |
| Cc1[nH]ccc1C(=O)N1CCC(c2nnc(Cn3cccn3)n2C)CC1 | -2.68 | 2.74 | -3.04 | 10.2 | 2.98 | 1.6 | 6.42 | -10.2 | 5.21 | 13.6 | 1.58 |
| O=C(Cc1cccnc1)N1CCC2(CC1)CCN(C1CCOCC1)C2 | -5.91 | 0 | 0.681 | -0.504 | -1.67 | -2.76 | 1.83 | 15.5 | 1.07 | -1.24 | 1.45 |
| CC(O)CN1CCC(CNCc2cccc(C(N)=O)c2)CC1 (configuration not stated) | -1.81 | 18.9 | -22.5 | 11 | 3.11 | -6.01 | 6.67 | 10.6 | 8.37 | 16.1 | -10 |
| O=C(NCc1nncn1-c1ccccc1)C1CC(=O)N(CC2CC2)C1 (configuration not stated) | -6.4 | 5.41 | -8.14 | 7.22 | -3.3 | 24.4 | -0.901 | 8.14 | 3.45 | 3.7 | -2.19 |
| Cc1cc(C)n(C2CN(CC(=O)N(C)Cc3ccc(C)o3)C2)n1 | -4.24 | 5.26 | 17.1 | 6.03 | 2.82 | 3.55 | 9.49 | -0.498 | 34 | 28.6 | -4.43 |
| Cc1nc(CN2C(=O)CC[C@@H]3[C@H]2CCN3C(=O)NC2CC2)cs1 | 1.26 | 16.2 | -5.26 | -11.1 | -3.23 | 0.955 | 10.2 | 16.1 | 1.08 | 12.8 | -6.62 |
| Cc1ccc(CN2CCCn3nnc(COCC4CC4)c3C2)s1 | 0.823 | 16 | 9.89 | -6.88 | -2.76 | -11 | 6.96 | 12.7 | 5.32 | 11.5 | -3.12 |
